Test systems include NCI-H23 lung; NCI-H226 lung; NCI-H322M lung; HOP-62 NSCLC; NCI-H460 lung; HOP-92 NSCLC; NCI-H522 lung; A549/ATCC NSCLC; 786-0 renal; COLO 205 colon.
Holding throughout (assay): NCI-60 one-dose screen, 48 h (100 = growth as untreated, 0 = no growth, -100 = all killed)
Common to all, as to conditions: 10 µM unless noted

About 83,000 compounds went through this panel and 20% of them were active in at least one assay; those are over-represented in the sample as a whole.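 A percent growth of 40 corresponds to 60% growth inhibition; 0 means no net growth; -100 means all cells died. Active threshold: below 10.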 Unmarked numbers belong to inactive results. The source made the active and inactive calls.

With `CCN(CC)c1ccc2cc(C(Nc3ccc(Cl)cc3)c3nnnn3C(C)(C)C)c(=O)oc2c1` (stereo not given), the growth in the test with NCI-H23 lung was 95.6%; with NCI-H226 lung it was 82.9%; with NCI-H322M lung it was 93.8%; in the test with HOP-62 NSCLC, 99.5%; in the test with NCI-H460 lung, 84.1%; in the test on HOP-92 NSCLC, 76.9%. For the same compound, the growth in the test on NCI-H522 lung is 79.5%; in the test on A549/ATCC NSCLC, 77.9%; in the test on 786-0 renal it was 94%; in the test with COLO 205 colon, 114%.

`Cc1ccc(S(=O)(=O)NCCCNc2nccc(-c3c(-c4cccc(F)c4)nc4occn34)n2)cc1`: the growth is 102% in the test on NCI-H23 lung; 67.6% with NCI-H226 lung; 77.9% in the test on NCI-H322M lung; 88.5% with HOP-62 NSCLC; 75.7% in the test with NCI-H460 lung; 82.5% with HOP-92 NSCLC. The growth in the test on NCI-H522 lung is 71.6%; in the test on A549/ATCC NSCLC, 53.2%; with 786-0 renal, 73.3%; in the test on COLO 205 colon it was 66%.

As to `CCOc1ccc(S(=O)(=O)Nc2ccc3c(c2)N(S(=O)(=O)CC)CCC3)cc1`, the growth was 87.5% in the test on NCI-H23 lung; 87% in the test on NCI-H226 lung; 86.8% in the test with NCI-H322M lung; 69.9% in the test on HOP-62 NSCLC; 52.6% with NCI-H460 lung; 86.1% in the test on HOP-92 NSCLC. The growth in the test on NCI-H522 lung was 68.4%; in the test with A549/ATCC NSCLC it was 84.3%; in the test with 786-0 renal, 96%; in the test with COLO 205 colon, 62.6%.

As to `CC(=O)O.CC(=O)O.O.[Fe]`, the growth is 106% with NCI-H23 lung; 101% in the test with NCI-H226 lung; 111% in the test with NCI-H322M lung; 103% in the test on HOP-62 NSCLC; 107% with NCI-H460 lung; 99.8% with HOP-92 NSCLC. Also, the growth in the test on NCI-H522 lung is 90%; in the test with A549/ATCC NSCLC, 99.1%; in the test with 786-0 renal, 112%; in the test with COLO 205 colon, 101%.

For `O=C(COc1cccc(/C=C2\Oc3ccccc3C2=O)c1)c1ccc([N+](=O)[O-])cc1`, the growth in the test with NCI-H23 lung was 79.9%; in the test with NCI-H226 lung it was 85.8%; with NCI-H322M lung, 115%; in the test on HOP-62 NSCLC, 103%; in the test on NCI-H460 lung, 95.7%; in the test on HOP-92 NSCLC it was 78.1%. Further, the growth was 57% with NCI-H522 lung, 90% in the test with A549/ATCC NSCLC, 102% in the test on 786-0 renal and 107% in the test with COLO 205 colon.

For the compound `CCCC(NC(=O)OCc1ccccc1)C(=O)O` (stereo not given), the growth in the test on NCI-H23 lung is -1.29% (active); in the test on NCI-H226 lung it was 89.5%; in the test on NCI-H322M lung, 121%; with HOP-62 NSCLC, 111%; with NCI-H460 lung it was 97.9%; with HOP-92 NSCLC, 82.2%. Also, the growth in the test on NCI-H522 lung is 16.2%; with A549/ATCC NSCLC it was 79.5%; in the test on 786-0 renal, 108%; in the test on COLO 205 colon, 137%.

Take `O=C(CSc1nccc(Nc2ccc(S(=O)(=O)Nc3ccccn3)cc2)n1)c1ccc(Cl)cc1`: the growth in the test with NCI-H23 lung was 80.3%; with NCI-H226 lung, 89%; in the test on NCI-H322M lung, 104%; in the test on HOP-62 NSCLC, 83.5%; in the test on NCI-H460 lung, 104%; in the test on HOP-92 NSCLC it was 92.8%. Also, the growth with NCI-H522 lung was 75.4%; in the test on A549/ATCC NSCLC, 105%; in the test with 786-0 renal, 102%; in the test on COLO 205 colon, 110%.

For `CCCc1cc2cc(-n3nc(C)c4c3CC(C)(C)CC4=O)cc(NC3CCSCC3)c2c(=O)[nH]1`, the growth is 36.8% in the test on NCI-H23 lung; 90.2% with NCI-H226 lung; 63.4% in the test on NCI-H322M lung; 45.9% in the test on HOP-62 NSCLC; 66.5% in the test on NCI-H460 lung; 93.2% in the test with HOP-92 NSCLC. Besides, the growth with NCI-H522 lung was 47.7%; in the test with A549/ATCC NSCLC it was 49.1%; in the test with 786-0 renal, 66.8%; in the test on COLO 205 colon it was 41.9%.

As to `Cc1nc(Cl)cc(N(c2cc(Cl)nc(C)n2)c2ncc(C(=O)Nc3c(C)cccc3Cl)s2)n1`, the growth is 78.2% with NCI-H23 lung; 59.3% with NCI-H226 lung; 52.2% with NCI-H322M lung; 39.4% in the test on HOP-62 NSCLC; 59.5% in the test on NCI-H460 lung; -33.5% (active) in the test with HOP-92 NSCLC. The growth in the test on NCI-H522 lung is 53.7%; with A549/ATCC NSCLC, 50.5%; in the test with 786-0 renal it was 40.1%; in the test on COLO 205 colon, 67.7%.

On to `NC(=O)c1c(NC(=O)COC(=O)Cc2ccccc2F)sc2c1CCC2`, for which the growth with NCI-H23 lung was 99.2%; in the test with NCI-H226 lung, 94.4%; with NCI-H322M lung, 126%; in the test on HOP-62 NSCLC it was 115%; in the test with NCI-H460 lung it was 100%; in the test with HOP-92 NSCLC, 89.3%. The growth was 85.5% with NCI-H522 lung, 103% with A549/ATCC NSCLC, 97.6% in the test with 786-0 renal and 101% in the test on COLO 205 colon.

For the compound `CCN(CCO)CCC(=O)c1ccc([N+](=O)[O-])cc1`, the growth in the test on NCI-H23 lung is 102%; in the test on NCI-H226 lung it was 99.5%; in the test with NCI-H322M lung, 101%; in the test on HOP-62 NSCLC, 109%; with NCI-H460 lung it was 111%; in the test on HOP-92 NSCLC, 92.9%. Also, the growth is 100% with NCI-H522 lung, 103% with A549/ATCC NSCLC, 103% in the test with 786-0 renal and 116% in the test on COLO 205 colon.

With `O=C(Nc1ccc(Cl)c(C(F)(F)F)c1)Nc1ccc(-c2cccnc2)cc1N1CCC(CO)CC1`, the growth was 38.4% with NCI-H23 lung; 53.4% in the test with NCI-H226 lung; 54.8% with NCI-H322M lung; 47.5% with HOP-62 NSCLC; 18.5% with NCI-H460 lung; 34.5% in the test on HOP-92 NSCLC. For the same compound, the growth was 20.2% in the test on NCI-H522 lung, 22.2% in the test with A549/ATCC NSCLC, 15.6% with 786-0 renal and -26.6% (active) with COLO 205 colon.

Source of the values: PubChem BioAssay (NCI).
